Shown are actives, neighbours in structure and some others; about 0.65% of the full set was active somewhere.
NS1 inh: blocks influenza NS1 protein function | Potency, µM (doses to about 46.1 µM), for inactives: top-dose activity, positive = more growth | actives 0.4% (n = 270,000); note: potency is the fitted concentration of half-maximal effect; actives are rising curves; nearly all actives have a fitted effect of over 50% in size
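Read-out: OD600 growth recovery of NS1-expressing budding yeast. Cells grown overnight at 30C in -URA glucose medium, washed, resuspended and diluted 1:100 in 2% galactose assay medium, pH 6.0. Same strain lacking NS1 served as positive control.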
AMA1-RON2 inh: AMA1-RON2 (P. falciparum) interaction inhibition; AlphaScreen AMA1-biotinylated RON2 peptide binding; Potency, µM (highest dose often 58.2 µM), for the others: at the top dose activity change, negative = inhibition, most hits filed as inhibitors; actives 0.2% (n = 360,000); active = well fitted inhibition curve with a large enough effect; inconclusive = small, poorly fitted or top-dose-only effect; inactive = no such curve, though single readings can be large or run the other way;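 note: potency is the fitted concentration of half-maximal effect; 0% = vehicle wells and -100% = peptide control; nearly all actives have a fitted effect of over 45% in size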
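AMA1 (3D7) with his tag at 25 nM final met compounds first, then biotinylated RON2 peptide at 25 nM; detection used donor plus acceptor beads, 10 µg/mL apiece, read by AlphaScreen after 30 min at room temperature.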
SARS PLP yeast: blocks SARS-CoV papain-like protease in a yeast assay. actives 0.19% (n = 330,000). AID 485353. Potency, µM (titrated, usually from 32.9 µM), for the others: at the highest dose activity, positive = growth rescue, actives largely listed as activators. S. cerevisiae expressing SARS-CoV PLpro, growth rescue; note: potency is the fitted concentration of half-maximal effect; 0% is about no effect; nearly all actives have a fitted effect of over 55% in size
NS1 inh valid: validation of influenza NS1 protein function inhibitors; shares compounds with NS1 inh; 1,400 tested, under 10 active; AID 492980; activity change, negative = inhibition, % at 32.9 µM; influenza NS1 function cell assay, 15-point titration; note: 0% is about no effect
PR8 titer: influenza virus titer reduction, NS1 project. AID 504647. shares compounds with NS1 inh. actives 30% (n = 95). virus titer (log TCID50), log10 TCID50 at 5 µM. MDCK infected influenza A/PR/8/34, virus titer TCID50; hits give low values; call rule not given here
Starred values were filed as active, the others as inactive; ? = inconclusive; . = no result given; [ ] = another dose, or the depositor's remark. Unless noted, calls come from the whole dose curve.

SMILES | NS1 inh | AMA1-RON2 inh | SARS PLP yeast | NS1 inh valid | others
CC(C)OP(=O)(c1ccc(N(C)C)cc1)C(O)c1cccnc1 (configuration not stated) | -1% | -6% | 0% | .
O=C1/C(=C/C=C/c2ccco2)SC(=S)N1c1ccc(O)cc1 | 7% | ? | -8% | .
N#Cc1ccsc1NC(=O)CN1CCCCCC1 | -4% | 33% | -1% | .
CN(C)S(=O)(=O)c1cccc(NC(=O)CSc2nc3ccccc3n2-c2ccccc2)c1 | -16% | -6% | -13% | .
CCc1noc(C)c1C(=O)N(CC)CC(=O)NCc1ccc(F)cc1 | . | -3% | . | .
C=CCn1c(SC(C)C(=O)c2c(N)n(C)c(=O)n(C)c2=O)nnc1-c1ccoc1C (configuration not stated) | . | -6% | 0% | .
O=S(=O)(O)c1cc(O)c2cc(Nc3ccccc3)ccc2c1 | . | -20% | . | .
Cn1c(=O)cc(OCCCC(=O)NCCCN2CCN(Cc3ccccc3)CC2)c2ccccc21 | 3.5µM* | 6% | 9% | -16
Nc1ccc(C(=O)C(=O)c2ccc(N)cc2)cc1 | -1% | 13% | -1% | .
CCOC(=O)C1CCN(C(=O)CN(Cc2ccccc2)S(C)(=O)=O)CC1 | 14µM* | -4% | 1% | 11
CCOC(=O)CN1C(=O)N[C@@H](c2cccc(C(F)(F)F)c2)C(C(=O)OC)=C1C | . | -2% | . | .
COc1cccc(NC(=S)N2CCc3cc(OC)c(OC)cc3C2COc2ccc3c(C)cc(=O)oc3c2)c1 (configuration not stated) | 8.9µM* | -12% | 19% | 18
CN1CCN(S(=O)(=O)c2ccc(Br)c3ccccc23)CC1 | 2% | 0% | -3% | .
CCCC(=O)Nc1ccc2nc(SCC(=O)Nc3ccc(N4CCOCC4)c(Cl)c3)sc2c1 | 4% | -7% | -2% | .
O=C(Nc1ccc(N2CCCC2)c(Cl)c1)c1ccc([N+](=O)[O-])cc1 | 2% | -1% | 1% | .
O=C(CCNC(=O)N1CC(=O)Nc2ccccc21)Nc1ccc(F)c(Cl)c1 | 5% | -9% | 2% | .
NC1=NC([S][Hg][c]2ccc(N)cc2)c2ncn([C@@H]3O[C@H](CO)[C@@H](O)[C@@H]3O)c2N1 (some centres not stated) | -31% | . | . | .
COc1ccccc1N(C(=O)CCl)c1cn(C(C)=O)c2ccccc12 | 3% | 4% | -1% | .
COc1ccc(/C=C(/NC(=O)c2ccc(OC)c(OC)c2)C(=O)NCCc2c[nH]c3ccccc23)cc1 | 7.9µM* | -11% | -11% | 4
COC(=O)c1c(NC(C)=O)sc(C)c1C | . | -6% | 0% | .
C=CCC[C@H](Cc1ccc(F)cc1)C(=O)OC[C@@H](Cc1c[nH]c2ccccc12)NC(=O)[C@@H](CC=C)CC(=O)N[C@H](CO)Cc1ccccc1 | . | -8% | 2% | .
CCn1c2ccccc2c2cc(N=C3SC(CC(=O)Nc4ccccc4OC)C(=O)N3C)ccc21 (configuration not stated) | 4µM* | 15% | 0% | -25
CC1(C)Cc2c(c(N3CCOCC3)nc3sc(-c4ccc(C(=O)O)o4)c(N)c23)CO1 | ? | -6% | -6% | 12
COc1ccc(/C(C)=N/NC(=O)CNC(=O)c2cccs2)cc1OC | . | 12% | 3% | .
Cc1cc(C)cc(Oc2ccc(NC(=O)C3CC=CCC3C(=O)O)cc2)c1 (configuration not stated) | . | 9% | 1% | .
SMILES | NS1 inh | AMA1-RON2 inh | SARS PLP yeast | NS1 inh valid | others
COC(=O)C(O)(c1c(C)[nH]n(-c2ccccc2)c1=O)C(F)(F)F (configuration not stated) | 8.9µM* | -5% | -4% | ?
CN(C)N1C(N)=C(C#N)C(c2ccccc2F)C2=C1CC(C)(C)CC2=O (configuration not stated) | 5% | -2% | 1% | .
COc1ccc(N2CCN(C(=O)c3ccc(CS(=O)(=O)c4ccc(Br)cc4)o3)CC2)cc1 | 5% | -11% | -1% | .
COC(=O)Cc1[nH]nc2c1C(c1cc(OC)c(OC)c(OC)c1)C(C#N)=C(N)O2 (configuration not stated) | 10% | 4% | -1% | .
Cc1ccc(NS(=O)(=O)c2cc(C(=O)Nc3cccc([N+](=O)[O-])c3)ccc2C)cc1 | ? | 6% | ? | .
Cc1nonc1CN(C)C(=O)CC1C(=O)NCCN1Cc1ccc(F)c(F)c1 (configuration not stated) | 0% | -10% | 1% | .
CC1CN(CCOc2ccc(Cl)cc2Cl)CC(C)O1 (configuration not stated) | -2% | -7% | -8% | .

From PubChem
